PubChem BioAssay (NCATS)
Inconclusive results are not listed. Unmarked numbers belong to inactive results. The source made the active and inactive calls. The call rests on the fitted dose curve; in most records, active means well fitted inhibition curve with a large enough effect; inconclusive means small, poorly fitted or top-dose-only effect; inactive means flat fitted curve, though single readings scatter.

Tested on: CRL-7250
Experiment: Cytotoxic Profiling of Annotated Libraries Using Quantitative High-Throughput Screening (AID 1296008); further: nearly all actives have a fitted effect of over 60% in size
Details: Five cell lines viability, CellTiter-Glo ATP luminescence, 48-72 h; max response: hits give low values
In short: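 Compounds were pin-transferred onto cells and incubated 48 or 72 hr at 37 degree Celsius, 95% humidity. CellTiter-Glo was added, plates sat 10 min at room temperature, then ATP-coupled luminescence was imaged as the viability read-out.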
On the % scale 0 is the no-effect control and ±100 the full control effect; potency means the concentration at half of the fitted maximal effect.

SMILES	max response	outcome	Potency
CC(C)(O)c1ccc2c(c1)C(O)C[C@H]1[C@](C)(C(=O)O)CCC[C@]21C (stereo not given in full)	1.1%		
CC1(C)CC[C@]2(C(=O)O)CC[C@]3(C)C(=CCC4[C@@]5(C)C[C@@H](O)[C@H](O)C(C)(C)C5CC[C@]43C)C2C1 (stereo not given in full)		inactive	
C/C=C1\[C@H](O[C@@H]2O[C@H](CO)[C@@H](O)[C@H](O)[C@H]2O)OC=C(C(=O)OC)[C@H]1CC(=O)OC[C@H]1O[C@@H](OCCc2ccc(O)cc2)[C@H](O)[C@@H](O)[C@@H]1O	-9.74%		
COc1ccc(Oc2cc(C)c(-c3csc(NC(=O)c4ccncc4)n3)c(C)c2)cc1			0.651 µM (active)
CN(CCc1ccc(Nc2ncc(-c3cccnc3)s2)cc1)Cc1ccccc1	-10.2%		
O=C(Nc1ccn[nH]1)c1c(F)cccc1F		inactive	
C(#Cc1nc2ncccc2nc1OCCN1CCCC1)c1ccccc1			6.51 µM (active)
C[C@@H]1CC[C@]2(C(=O)O[C@@H]3O[C@H](CO)[C@@H](O)[C@H](O)[C@H]3O)CC[C@]3(C)C(=CCC4[C@@]5(C)C[C@@H](O)[C@H](O)[C@](C)(C(=O)O)C5CC[C@]43C)[C@@H]2[C@]1(C)O (stereo not given in full)		inactive	
O=C(NOCC(O)CO)c1ccc(F)c(F)c1Nc1ccc(I)cc1F (stereo not given)			4.61 µM (active)
N#Cc1ccc2[nH]cc(CCCCN3CCN(c4ccc5oc(C(N)=O)cc5c4)CC3)c2c1	-7.54%		
C=C(C)C1Cc2cc(C(=O)OC3OC(CO)C(O)C(O)C3O)ccc2O1 (stereo not given)	-9%		
C=C(C(=O)O)C1CCC2(C)CCC(O)C(C)(O)C2C1 (stereo not given)	-18%		
O=C(Nc1ccc(S(=O)(=O)Nc2ccccc2Cl)c(Cl)c1)c1ccccn1	0.561%		
CCOC(=O)CCN(C(=O)c1ccc2c(c1)nc(CNc1ccc(C(=N)N)cc1)n2C)c1ccccn1	2.71%		
CC(C)C(CO)Nc1nc(Nc2ccc(C(=O)O)c(Cl)c2)c2ncn(C(C)C)c2n1 (stereo not given)		inactive	
C=C1C(O)C(O)C2(CC3C(C)=CCC4C(C)(CO)CCCC34C)OC2C1O (stereo not given)	-2.93%		
C[C@@H]1[C@H]2[C@H](O[C@@H]3O[C@H](CO)[C@@H](O)[C@H](O)[C@H]3O)OC=C(C(=O)O)[C@H]2C[C@@H]1O		inactive	
CCOc1ccc(NC(=S)N2CCC(C(O)(c3ccccc3)c3ccccc3)CC2)cc1	-3%		
CN1CCN(C2CCC(n3cc(-c4ccc(Oc5ccccc5)cc4)c4c(N)ncnc43)CC2)CC1 (stereo not given)			5.8 µM (active)
C[C@@H]1O[C@@H](O[C@H]2[C@H](O[C@H]3[C@H](O[C@H]4CC[C@@]5(C)C(CC[C@]6(C)C5CC=C5[C@@H]7CC(C)(C)CC[C@]7(C(=O)O[C@@H]7O[C@H](CO)[C@@H](O[C@@H]8O[C@@H](C)[C@H](O)[C@@H](O)[C@H]8O)[C@H](O)[C@H]7O)CC[C@]56C)C4(C)C)OC[C@H](O)[C@@H]3O)O[C@H](CO)[C@@H](O)[C@@H]2O)[C@H](O)[C@H](O)[C@H]1O (stereo not given in full)	-33.4%		

SMILES	max response	outcome	Potency
COc1ccc([C@@]2(O)c3c(ccc4c3OC(C)(CCC=C(C)C)C=C4)NC(=O)[C@@H]2OC)cc1 (stereo not given in full)	4.89%		
CC(C)(F)C[C@@H](N[C@@H](c1ccc(-c2ccc(S(C)(=O)=O)cc2)cc1)C(F)(F)F)C(=O)NC1(C#N)CC1	0.789%		
COc1cccc2cc3c(c(O[C@@H]4O[C@H](CO[C@@H]5O[C@H](CO)[C@@H](O)[C@H](O)[C@H]5O)[C@@H](O)[C@H](O)[C@H]4O)c12)C(C)OC3=O (stereo not given in full)	-0.694%		
C[C@H](O)[C@H](O)/C=C/c1cccc(O)c1CO	-1.75%		
COc1ccc(CCO[C@@H]2O[C@H](CO[C@@H]3OC[C@H](O)[C@H](O)[C@H]3O)[C@@H](O)[C@H](O)[C@H]2O)cc1	-3.54%		
COC(=O)N(C)c1c(N)nc(-c2nn(Cc3ccccc3F)c3ncccc23)nc1N		inactive	
C/C=C(\C)C(=O)O[C@H]1[C@@H](O[C@]2(COC(=O)CC(C)C)O[C@H](COC(=O)C(C)CC)[C@@H](OC(C)=O)[C@@H]2O)O[C@H](COC(C)=O)[C@@H](O)[C@@H]1O (stereo not given in full)	0.451%		
C=C1[C@H](OC(C)=O)[C@H]2[C@@H](OC(C)=O)[C@](C)(OC(C)=O)C[C@]2(OC(C)=O)C(=O)[C@H](C)/C=C/C(C)(C)C(=O)[C@H](OC(=O)C(C)C)[C@H]1OC(C)=O	0.468%		
CCc1cc(CN2CC(C(=O)O)C2)sc1-c1noc(-c2ccc(Oc3ccccc3)cc2)n1	-28.8%		
Cc1cc2c(c(=O)[nH]1)OC(C(O)CC(C)C)O2 (stereo not given)	-20.7%		
CC(C)=CCCC1(C)C=Cc2c(c(C)cc3c2[nH]c2ccccc23)O1 (stereo not given)	-19.1%		
CC(C)=CCC[C@](C)(O[C@@H]1O[C@H](CO)[C@@H](O)[C@H](O)[C@H]1O)[C@H]1CC[C@]2(C)[C@@H]1[C@H](O)CC1[C@@]3(C)CC[C@H](O)C(C)(C)C3[C@@H](O[C@@H]3O[C@H](CO)[C@@H](O)[C@H](O)[C@H]3O[C@@H]3OC[C@@H](O)[C@H](O)[C@H]3O)C[C@]12C (stereo not given in full)	-28%		
C[C@H](C(=O)NC1CCCC1)N(C(=O)Cn1nnc(-c2ccc3c(c2)OCO3)n1)C1CCCCC1		inactive	
CCc1cccc(CC)c1NC(=O)c1nn(C)c2c1CCc1cnc(Nc3ccc(C(=O)NC4CCN(C)CC4)cc3OC(F)(F)F)nc1-2	-0.147%		
CN(C)C1CCN(C(=O)c2ccc(NC(=O)Nc3ccc(-c4nc(N5CCOCC5)nc(N5CCOCC5)n4)cc3)cc2)CC1			0.0164 µM (active)
CC1CCN(C(=O)CC#N)CC1N(C)c1ncnc2[nH]ccc12 (stereo not given)	0.271%		
C[C@@H]1O[C@@H](O[C@H]2[C@@H]3C=CO[C@@H](O[C@@H]4O[C@H](CO)[C@@H](O)[C@H](O)[C@H]4O)[C@@H]3[C@@]3(CO)O[C@@H]23)[C@H](OC(=O)/C=C/c2ccccc2)[C@H](O)[C@H]1O	-0.445%		
COc1cc(/C=C/C(=O)O[C@H]2[C@H](O)[C@@H](CO)O[C@@]2(CO)O[C@H]2O[C@H](CO)[C@@H](O)[C@H](O)[C@H]2O)ccc1O	3.83%		
CC/C=C\[C@H](O)[C@H](O)C1=C(C)C(=O)[C@]2(O1)C(=O)N[C@@](OC)(C(=O)c1ccccc1)[C@@H]2O	-16%		
CC1(C)CCCC2(C)C1C(O)C=C(CO)C2(O)CO (stereo not given)		inactive	
